This is an account of results in PubChem BioAssay (NCI).

Compounds without any hit were thinned out: in the full panel of roughly 83,000, 20% have a hit.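 Assay: single dose, 48 h. Readout: percent growth (0 = no net growth; negative = cell death). Active: <10.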 Unmarked numbers belong to inactive results. Activity calls are given as the source filed them.

Assay in all cases: NCI-60 one-dose screen, 48 h (100 = growth as untreated, 0 = no growth, -100 = all killed)
Conditions in all cases: 10 µM unless noted

Assay [1] concerns DU-145 prostate.
The test system of assay [2] is K-562 leukemia.
In assay [3] the test system is MALME-3M melanoma.
Assay [4] relates to MDA-MB-231 breast.
The subject of assay [5] is RXF 393 renal.
Assay [6] concerns SF-268 CNS.
In assay [7] the test system is SF-295 CNS.
Assay [8] concerns SF-539 CNS.
For assay [9], the system named is UACC-257 melanoma.
Assay [10] concerns M14 melanoma.

With `Cc1ccc(S(=O)(=O)Nc2ccc(-c3ccc4c(c3)NC(=O)/C4=C\c3ccc[nH]3)cc2)cc1`, the growth in assay [1] was 65.6%; in assay [2], 42.2%; in assay [3], 90%; in assay [4] it was 97.4%; in [5], 96.4%; in [6], 111%. In addition, the growth in [7] is 93.8%; in assay [8], 93.8%; in assay [9], 110%; in [10] it was 90.9%.
Take `Cc1ccc(-c2cc(C(=O)N=Nc3c(O)[nH]c4ccc(F)cc34)c3ccccc3n2)cc1`: the growth was 51.1% in assay [1]; 60.8% in [2]; 48.4% in assay [3]; 11% in assay [4]; 109% in assay [5]; 65.3% in assay [6]. The growth in assay [7] was 98.7%; in assay [8] it was -39.7% (active); in assay [9], 69%; in assay [10], 79.6%.
On to `O=C1/C(=C/c2cccc3c2OCO3)Cc2c(F)cc(Br)cc21`, for which the growth was 115% in [1]; 109% in assay [2]; 103% in [3]; 115% in assay [4]; 104% in assay [5]; 109% in assay [6]. Moreover, the growth is 96% in assay [7], 99.7% in assay [8], 114% in assay [9] and 98.9% in assay [10].
With `CC1CCc2c(sc3nc(SCC(=O)c4cccc([N+](=O)[O-])c4)n(-c4ccccc4)c(=O)c23)C1` (stereo not given), the growth in assay [1] was 63.1%; in assay [2] it was 57.1%; in assay [3], 111%; in [4], 10.1%; in assay [5] it was 99.9%; in [6] it was 73.2%. In addition, the growth is 74.2% in assay [7], -10.9% (active) in assay [8], 97.8% in assay [9] and 80.6% in assay [10].
For `COc1ccc(C2=NN(C(=O)[C@H]3[C@@H](c4ccco4)c4sc(=O)[nH]c4S[C@@H]3C)C(c3ccc4ccccc4c3)C2)cc1` (stereo not given in full), the growth was 62.7% in [1]; 16% in [2]; 50.6% in assay [3]; 47.5% in assay [4]; 11.2% in [5]; 45.3% in assay [6]. For the same compound, the growth is 38.6% in [7], 28.6% in assay [8], 43.2% in assay [9] and 24.1% in assay [10].
In the case of `O=C(c1cc2cc(OCCCN3CCC3)ccc2[nH]1)N1C[C@@H](CCl)c2c1cc(OCc1ccccc1)c1ccccc21`, the growth was -29.5% (active) in assay [1]; 0.535% (active) in assay [2]; -73.9% (active) in [3]; -41.4% (active) in [4]; -80.8% (active) in [5]; 0.226% (active) in assay [6]. The growth in assay [7] is -4.45% (active); in assay [8], -79.8% (active); in assay [9], -23.1% (active); in assay [10], -79.3% (active).
In the case of `O=C1NC(=S)/C(=C/c2cn(-c3ccccc3)nc2-c2ccccc2)S1`, the growth is 34.4% in assay [1]; 22.2% in [2]; 10.4% in assay [3]; 39.5% in assay [4]; 9.95% (active) in assay [5]; 36.4% in assay [6]. Also, the growth is 17% in [7], 22.5% in assay [8], 6.05% (active) in assay [9] and 25% in [10].
As to `COc1ccc(NC(=O)NN2C(=O)c3ccccc3N(C)C2c2ccc(OC)cc2)cc1` (stereo not given), the growth in [1] is 107%; in assay [2], 95.6%; in [3], 95%; in assay [4], 98.9%; in assay [5] it was 112%; in [6], 107%. Besides, the growth in [7] is 101%; in assay [8], 100%; in assay [9] it was 103%; in assay [10], 70.3%.
Take `C[C@@H]1CN(c2ccc3ncc(C#Cc4cncc(C(=O)Nc5ccc(CN6CCN(C)CC6)c(C(F)(F)F)c5)c4)n3n2)C[C@@H](C)O1`: the growth in assay [1] was -85.7% (active); in assay [2], -28.1% (active); in [3], -97.5% (active); in assay [4], -93.1% (active); in [5], -96.1% (active); in [6] it was -56.2% (active). Moreover, the growth is -100% (active) in [7], -100% (active) in assay [8], -86.6% (active) in assay [9] and -94% (active) in assay [10].
In the case of `CCOC(=O)/C(F)=C/C1CC1C(c1ccccc1)c1ccccc1` (stereo not given), the growth is 106% in assay [1]; 70.4% in [2]; 81.2% in [3]; 88.4% in [4]; 77.2% in assay [5]; 99.1% in [6]. Besides, the growth in [7] is 88.7%; in assay [8], 96.5%; in assay [9], 105%; in assay [10], 91.7%.
For `COc1ccc2c(c1)C(Sc1ccc(Br)cc1)c1c(nc(N)c(C#N)c1N)O2` (stereo not given), the growth in [1] is 95.4%; in assay [2], 69.1%; in [3] it was 85.2%; in [4], 79.2%; in [5], 67.6%; in [6], 75.2%. In addition, the growth in [7] is 81.1%; in assay [8] it was 88.8%; in assay [9], 103%; in assay [10], 85.6%.
In the case of `C=CC[n+]1cccc2c3ccccc3ccc21`, the growth in assay [1] was 58.4%; in [2], 27.8%; in [3], 2.38% (active); in assay [4], 77.6%; in assay [5] it was 69.7%; in assay [6], 22.7%. Further, the growth was 21.4% in assay [7], 66.6% in assay [8], 20.9% in [9] and 65.9% in assay [10].
Regarding `O=Cc1cncc(-c2ccc3ncnc(N4CCc5cc(F)c(Cl)cc54)c3c2)c1`, the growth was 22.5% in [1]; 35.5% in assay [2]; 23.7% in [3]; 28.2% in assay [4]; -7.23% (active) in assay [5]; 42.1% in assay [6]. Moreover, the growth in assay [7] is 19.2%; in assay [8], 25.8%; in assay [9], 59.1%; in assay [10], 48.6%.
Turning to `O=C1Nc2ccc(F)cc2/C1=C/C(=O)c1cc2ccccc2oc1=O`, the growth in assay [1] is 111%; in assay [2] it was 33.9%; in assay [3], 71.2%; in assay [4] it was 91.8%; in [5], 83.4%; in [6] it was 106%. Moreover, the growth in assay [7] was 108%; in assay [8], 105%; in [9], 96.3%; in assay [10], 89.1%.
With `O=C1Nc2cc(-c3ccc(NS(=O)(=O)c4ccc(C(F)(F)F)cc4)cc3)ccc2/C1=C/c1ccc[nH]1`, the growth is 40.6% in assay [1]; 11.4% in assay [2]; 63.3% in [3]; 66.7% in assay [4]; 25% in assay [5]; 55.5% in [6]. Further, the growth in assay [7] is 17.6%; in assay [8], 42.4%; in [9], 26.3%; in assay [10] it was 55.3%.
On to `Cc1cccc(/C=C/c2ccc(NC(=S)NCCCCN(C)C)cc2)c1`, for which the growth was -82.7% (active) in assay [1]; 3.99% (active) in assay [2]; -96.1% (active) in assay [3]; -94.4% (active) in [4]; -91.8% (active) in assay [5]; -52.4% (active) in assay [6]. Besides, the growth is -95.6% (active) in assay [7], -86.4% (active) in assay [8], -65.4% (active) in assay [9] and -64.4% (active) in assay [10].
As for `CN1CCN(C(=O)Oc2cc3c(c4ccccc24)[C@H](CCl)CN3C(=O)c2cc3cc(OCCCN4CCC4)ccc3[nH]2)[C@H]2CSSC[C@H]21`, the growth in assay [1] was -3.53% (active); in [2], 3.04% (active); in assay [3], -64.8% (active); in assay [4] it was -14.8% (active); in assay [5] it was -78.8% (active); in assay [6] it was -9.36% (active). The growth in assay [7] is -6.36% (active); in assay [8], -75.2% (active); in assay [9], -15.6% (active); in assay [10], -75.2% (active).
On to `Cn1cc(-c2cc(N)n3nc(-c4c[nH]c5ccccc45)cc3n2)c2ccccc21`, for which the growth in assay [1] was -89.1% (active); in assay [2] it was 11.4%; in [3] it was -94.8% (active); in [4], -89.8% (active); in assay [5] it was -72.5% (active); in assay [6], -51.3% (active). Further, the growth is -90.3% (active) in [7], -99.5% (active) in assay [8], -92% (active) in assay [9] and -81.5% (active) in [10].
As for `Cn1cc(-c2cc3nc(-c4cn(C)c5ncccc45)cc(N)n3n2)c2cc(F)ccc21`, the growth was 21.8% in assay [1]; 20.7% in [2]; 62% in assay [3]; 3.66% (active) in assay [4]; -14.4% (active) in [5]; 52.3% in assay [6]. Further, the growth in [7] is 28.3%; in assay [8], 12.8%; in [9] it was 72.7%; in assay [10] it was 71.2%.
Regarding `Cc1[nH]nc2ccc3nc(-c4cn[nH]c4C(F)(F)F)c4c(c3c12)CCCC4`, the growth was 5.72% (active) in [1]; 14.9% in assay [2]; -24% (active) in assay [3]; -14.8% (active) in [4]; -79.6% (active) in assay [5]; 18% in assay [6]. Moreover, the growth in [7] is -12.9% (active); in assay [8], -67.2% (active); in assay [9] it was 17.8%; in assay [10] it was 3.29% (active).
In the case of `Nc1cc(-c2c[nH]c3ccc(Cl)cc23)nc2cc(-c3c[nH]c4ccccc34)nn12`, the growth in [1] is 8.69% (active); in assay [2], 6.27% (active); in assay [3], -68.2% (active); in [4] it was -79.2% (active); in [5], -21.5% (active); in assay [6], 9.75% (active). The growth in assay [7] is -79.4% (active); in [8], -81.5% (active); in assay [9] it was -73.2% (active); in assay [10] it was -25.8% (active).
For `CCCCNc1ccc2c3c(cccc13)C(=O)N(NCC(O)COc1ccc3c(C)cc(=O)oc3c1)C2=O` (stereo not given), the growth is 89.2% in assay [1]; 75.8% in assay [2]; 110% in [3]; 81.4% in assay [4]; 91.6% in assay [5]; 79.6% in assay [6]. In addition, the growth in [7] is 95.5%; in [8] it was 91.8%; in assay [9] it was 106%; in assay [10], 90.6%.
For `COc1ccc(N=Nc2c(N)nn3c(-c4cc5cc(Br)ccc5oc4=O)ccnc23)cc1`, the growth in assay [1] is 37.3%; in [2], 48.4%; in [3] it was 46.4%; in [4] it was -27.3% (active); in [5], -41.8% (active); in [6], 23.2%. Moreover, the growth was -33.6% (active) in [7], 15.6% in [8], 78.1% in [9] and 52.5% in assay [10].
As to `Cc1ccc(C(C)C)cc1Oc1cccc(-c2c(-c3ccc(C(F)(F)F)cc3)ncn2C2CCNCC2)n1`, the growth in [1] was -83.5% (active); in assay [2], -60.7% (active); in assay [3], -86.6% (active); in assay [4], -95.7% (active); in [5] it was -90.3% (active); in assay [6], -56.6% (active). The growth in assay [7] is -94.2% (active); in [8], -98.2% (active); in assay [9], -88.4% (active); in assay [10] it was -97.2% (active).
